# Screening data: PubChem BioAssay, several laboratories
# Measles CPE – compounds protecting cells from measles virus cytopathic effect, primary screen, measles RdRp inhibitor project, single point, MLSMR library, absorbance | Measles virus-infected cells, CPE protection | protection (pct of control), % at 4 µM | 140,000 compounds, 1.5% hits | AID 841, 2007; in the data active = protection mostly above about 24%, no sharp cut-off; inactive = mostly below about 26%
# CYP2C9 inhib – blockers of cytochrome P450 2C9 activity – biochemical, luminescence, ADME assay, primary screen | P11712 | CYP2C9 Supersomes, luciferin-H conversion | inhibition, % at 5 µM | 96,000 compounds, 20% hits;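 active = blocking of liver enzyme CYP2C9 beyond about 50% at 5 µM, limit read from the data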
# CYP2C19 inhib – blockers of cytochrome P450 2C19 activity – biochemical, luminescence, ADME assay, primary screen; CYP2C19 Supersomes, luciferin-H EGE luminescence, 30 min; inhibition, % at 5 µM; AID 778, 2007; 96,000 compounds, 21% hits; P33261;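 active = CYP2C19 inhibition above a set limit at 5 µM in the primary screen, cut at about 50% in these data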
# Target sequence (P33261 whole entry, looked up): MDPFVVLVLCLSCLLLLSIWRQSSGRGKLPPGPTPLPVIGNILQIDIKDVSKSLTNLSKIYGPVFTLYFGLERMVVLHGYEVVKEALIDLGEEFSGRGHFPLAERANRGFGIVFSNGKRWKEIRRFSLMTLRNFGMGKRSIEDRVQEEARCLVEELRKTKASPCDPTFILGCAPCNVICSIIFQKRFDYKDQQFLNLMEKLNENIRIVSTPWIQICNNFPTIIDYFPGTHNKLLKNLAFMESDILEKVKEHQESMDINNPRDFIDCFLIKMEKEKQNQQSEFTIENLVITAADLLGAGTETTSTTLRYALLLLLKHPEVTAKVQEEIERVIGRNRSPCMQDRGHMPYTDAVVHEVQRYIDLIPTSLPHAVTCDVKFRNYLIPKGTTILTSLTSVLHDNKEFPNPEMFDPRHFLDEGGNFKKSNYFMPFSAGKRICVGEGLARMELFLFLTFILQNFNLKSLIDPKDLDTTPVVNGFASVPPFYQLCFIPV
# CYP2C9 activ – human CYP2C9 activators, primary screen, biochemical, luminescence | recombinant CYP2C9, luciferin-H conversion; active compounds read high; factor 1 = untreated enzyme, 0 = blocked | activation factor at 5 µM | 96,000 compounds, 1.4% hits | AID 1024, 2008;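 active = activation factor of 2 or more for CYP2C9 at a 5 µM dose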
# CYP2C19 activ – human CYP2C19 activators, primary screen, biochemical, luminescence. activation factor at 5 µM. recombinant CYP2C19, luciferin-H EGE luminescence; active compounds read high; 0 = fully inhibited enzyme, 1 = untreated enzyme. 96,000 tested, under 10 active. Cytochrome P450 2C19 (Homo sapiens), P33261. AID 1025, 2008;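 active = activation factor of at least 2 at 5 µM in the primary screen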
# Numbers stand for hits; . = inactive; / = no result shown. Rows were chosen to be rich in hits. Some 22% of all compounds tested hit in one or more screens of this group.
SMILES,Measles CPE,CYP2C9 inhib,CYP2C19 inhib,CYP2C9 activ,CYP2C19 activ
O=S(=O)(/N=C(/Sc1ccccc1)c1ccccc1)c1ccccc1,.,95.5,96.1,.,.
NC(=O)SCC(=O)Nc1cccc(Cl)c1,.,.,.,.,.
Cc1cccc(-c2nnc(SCc3nc4ccccc4[nH]3)n2Cc2ccco2)c1,.,70,54,.,.
CCCCCC(=O)NC(=S)Nc1ccc(N2CCOCC2)cc1,.,/,/,/,/
CCOC(=O)C1=C(c2ccccc2)Nc2ncnn2C1c1cccc(OC)c1OC (configuration not stated),.,.,.,.,.
O=C(NCc1cccs1)c1cc2ccccc2o1,.,.,56,.,.
Clc1ccc(OCCn2ccnc2)c2ccccc12,.,91,97,.,.
O=C1c2ccccc2C(Nc2ccc(S(=O)(=O)N3CCCCCC3)cc2)N1Cc1ccco1 (configuration not stated),.,97,.,.,.
CCOC(=O)c1c(N)sc2c(O)c(Br)ccc12,.,73,.,.,.
COc1ccc(OC)c(N/C=C2/CCCCC2=O)c1,.,55.1,.,.,.
O=S(=O)(N1CCCCC1)N1CCN(CC(O)COc2ccc3cc(Br)ccc3c2)CC1 (configuration not stated),.,.,.,.,.
O=[N+]([O-])c1cnc2ccccc2c1,.,/,/,/,/
COc1ccc(Cn2nnnc2CN(Cc2cc3cc(C)ccc3[nH]c2=O)C2CCCC2)cc1,.,.,.,.,.
O=C1CCCCCC1C1(O)C(=O)Nc2ccc(Br)cc21 (configuration not stated),.,.,52,.,.
CCCCn1nnnc1SCC(=O)Nc1ccc(N(C)C)cc1,.,.,53,.,.
COCC(C)NC(C(=O)Nc1ccc(C)c(Cl)c1)c1ccccc1 (configuration not stated),.,85.7,85.9,.,.
N=c1n(CCN2CCCCC2)c2ccccc2n1CC(O)c1ccc(Cl)c(Cl)c1 (configuration not stated),.,82.4,.,.,.
CCC(C)[C@H](NC(=O)Nc1cccc(OC)c1)C(=O)OC (some centres not stated),.,.,55,.,.
CCC(C)(C)n1nnnc1C(c1ccc2ncccc2c1)N1CCN(c2nc3ccccc3s2)CC1 (configuration not stated),.,88,.,.,.
CC(C)CCn1c(C(C)O)nc2ccccc21 (configuration not stated),.,.,.,.,.
CCOC(=O)N1CCN(C(=O)c2cn(CC(C)C)c(=O)c3c2c2ccccc2n3C)CC1,.,.,.,.,.
COc1ccc(Cl)cc1NC(=O)c1cccnc1,.,.,.,2.6,.
COc1ccnc(N2CCN(c3ccccc3)CC2)c1C#N,.,79.8,100.3,.,.
CCC(=O)c1ccccc1OCCSc1nc(C)cc(=O)[nH]1,.,.,72,.,.
CCOC(=O)c1c(OCC)[nH]c2c1cc(O)c1ccccc12,.,.,.,.,.
SMILES,Measles CPE,CYP2C9 inhib,CYP2C19 inhib,CYP2C9 activ,CYP2C19 activ
C=CCn1c(CSCc2ccc(Cl)cc2)nnc1SCC(=O)NCc1ccccc1,.,81,87,.,.
CC(NS(=O)(=O)c1ccccc1)C1COc2ccccc2O1 (configuration not stated),.,.,54,.,.
CCOC(=O)CSc1nc(-c2ccc(OC)cc2)ns1,.,.,.,.,.
CSc1nsc(SCC(=O)Nc2ccc(Br)cn2)n1,.,.,73,.,.
Cc1ccc(NC(=O)CN2C(=O)C3CCCCN3C(=O)c3ccccc32)cc1 (configuration not stated),.,.,.,.,.
CCCN1C(=O)/C(=C/c2c(NCCCOC(C)C)nc3c(C)cccn3c2=O)SC1=S,.,.,.,.,.
Cc1ccc(F)cc1NC(=S)NCCc1ccccc1,.,/,/,/,/
COc1cccc2cc(C(=O)n3ccc(C)n3)c(=O)oc12,.,.,.,.,.
Cc1onc(-c2ccccc2Cl)c1C(=O)Nc1ncn[nH]1,.,/,/,/,/
COc1ccc(C2=NOC(Cn3c(Cc4ccc(Cl)cc4)nc4c3c(=O)n(C)c(=O)n4C)C2)cc1 (configuration not stated),.,81.8,74.4,.,.
O=C(CNC(=S)N(CCCN1CCOCC1)Cc1cccs1)N1CCOCC1,.,/,/,/,/
COc1ccc(Oc2cc(C(F)(F)F)cnc2C(N)=O)cc1,.,.,67,.,.
O=C(Nc1cccc(C(=O)N2CCN(Cc3ccccc3)CC2)c1)c1ccccc1,.,.,83.4,.,.
CCOc1cc(N(CC)CC)ccc1/C=C(/C#N)c1nc2ccccc2[nH]1,.,77,56,.,.
